The text below walks through data of PubChem BioAssay AID743327 (National Center for Advancing Translational Sciences (NCATS), 2014).

Active and inactive are the calls of the source. The call rests on the fitted dose curve. Where a SMILES comes first, the peptide text is derived from it. [ ]: non-standard residue; d: D form. Orn = NCCC[C@H](N)C(=O)O

This test in a line: qHTS profiling of Chloroquine Analogs as inhibitors of Plasmodium falciparum (HB3) proliferation. As to conditions: P. falciparum HB3 proliferation; series mostly up to 28.7 µM; activity change, negative = inhibition: at the top concentration. The text has this: Plasmodium falciparum is a virulent malarial parasite that kills 1-2 million people worldwide each year. Transmitted by mosquitoes, the sporozoite form of the parasite enters the blood stream to infect hepatocytes, where they become merozoites that infect red blood cells (erythrocytes). Within erythrocytes, merozoites begin a […] cycle of growth and division, after which the parasite is released to infect new red blood cells. Gametocytes, which form within erythrocytes as well, circulate in the bloodstream and are ingested by the mosquito, thereby completing the life cycle. To profile malarial isolates for differential chemical responses and to identify inhibitors of malarial growth, an assay that measures P. falciparum growth and replication within erythrocytes was employed. This assay uses a DNA binding fluorescent dye (SYBR Green) to detect parasite DNA following cell lysis. Because mature erythrocytes lack DNA, only Plasmodium-derived DNA is detected.
The SYBR Green viability assay was adapted from a method described previously (Plouffe et al., 2008). For screening 3 ul culture medium was dispensed into 1536 well black clear bottom plates (Aurora Biotechnologies) using a Multidrop Combi (Thermo Fisher Scientific Inc.), 23 nL compounds in DMSO were added by a pin tool (Kalypsys), and 5 ul of erythrocytes infected with P. falciparum (0.3% parasitemia, 2.5% hematocrit final concentration) were added. The plates were incubated at 37 C in a humidified incubator in 5% CO2 for 72 h, and 2 ul lysis buffer (20 mM Tris HCl, 10 mM EDTA, 0.16% saponin, 1.6% triton X, 10X SYBR Green I supplied as 10,000X […] by Invitrogen) was added to each well. The plates were mixed for 25 sec with gentle shaking and incubated overnight at room temperature in the dark. The following morning, fluorescence intensity at 485(14) nm excitation and 535(25) nm emission wavelengths was measured on an EnVision (Perkin Elmer) plate reader. Plate reads were normalized relative to the control inhibitor (0.29 uM artemisinin) and vehicle (DMSO) wells present on each plate and then corrected by an algorithm using vehicle-only control plates at the beginning and end of the compound plate stack.
Background: Quantitative high-throughput screening tests each substance at several concentrations.
Turning to `CNCCC(Oc1ccccc1OC)c1ccccc1` (stereo not given), the Potency was 3350 nM (active).

`CCN(CC)CCCC(C)Nc1ccnc2cc(Cl)ccc12` (stereo not given): the “activity change, negative = inhibition” value was -99.7% (inactive).

Consider `CCCCCCCCCCOc1cc2c(=O)c(C(=O)OCC)c[nH]c2cc1OCC`, for which the “activity change, negative = inhibition” value is -98.7% (inactive).

For `OB1OCc2cc(F)ccc21`, the “activity change, negative = inhibition” value was 151% (inactive).

Take `CC(=O)O[C@@]12CO[C@@H]1C[C@H](O)[C@@]1(C)C(=O)[C@H](O)C3=C(C)[C@@H](OC(=O)[C@H](O)[C@@H](NC(=O)OC(C)(C)C)c4ccccc4)C[C@@](O)([C@@H](OC(=O)c4ccccc4)[C@H]21)C3(C)C`: the Potency was 9.4 nM (active).

`CC(C)C[C@@H]1NC(=O)[C@H](CCCN)NC(=O)[C@H](C(C)C)NC(=O)[C@@H]2CCCN2C(=O)[C@@H](Cc2ccccc2)NC(=O)[C@H](CC(C)C)NC(=O)[C@H](CCCN)NC(=O)[C@H](C(C)C)NC(=O)[C@@H]2CCCN2C(=O)[C@@H](Cc2ccccc2)NC1=O` (cyclo(V[Orn]L[dF]PV[Orn]L[dF]P)): the “activity change, negative = inhibition” value is -102% (inactive).

Regarding `COc1cc(C=CC(=O)CC(=O)C=Cc2ccc(O)c(OC)c2)ccc1O`, the “activity change, negative = inhibition” value is 169% (inactive).

With `CN1C[C@H](C(=O)N[C@]2(C)O[C@@]3(O)[C@@H]4CCCN4C(=O)[C@H](Cc4ccccc4)N3C2=O)C[C@@H]2c3cccc4[nH]cc(c34)C[C@H]21`, the Potency is 530 nM (active).

Consider `C[C@@H]1[C@@H](CC(C[C@H]2O[C@@H]3O[C@]4(C)CC[C@@H]5[C@H](C)CC[C@@H]([C@H]2C)[C@@]35OO4)C[S+](=O)([O-])c2ccc(COC(=O)N(C)C)cc2)O[C@@H]2O[C@]3(C)CC[C@H]4[C@H](C)CC[C@@H]1[C@@]24OO3` (stereo not given in full), for which the Potency is 6.7 nM (active).

For `C#C[C@]1(O)CC[C@@H]2[C@H]3CCC4=CC(=O)CC[C@H]4[C@H]3C(=C)C[C@@]21CC`, the Potency is 749 nM (active).

`O=C1C(=O)c2ccccc2C(O)=C1C1CCC(c2ccc(Cl)cc2)CC1` (stereo not given): the Potency was 0.5 nM (active).

On to `CCOc1ccccc1O[C@H](c1ccccc1)[C@H]1CNCCO1`, for which the “activity change, negative = inhibition” value was 154% (inactive).

On to `CCN(CC)CCOc1ccc2c(=O)c3ccc(Cl)cc3n(CCN(CC)CC)c2c1`, for which the Potency is 530 nM (active).

As to `Oc1cc(Cl)ccc1Oc1ccc(Cl)cc1Cl`, the Potency is 1880 nM (active).

In the case of `Cc1cccc(C)c1NC(=O)C(C)N` (stereo not given), the “activity change, negative = inhibition” value was 140% [at 14.2 µM] (inactive).

`COc1cc2c(Nc3ccc(NC(=O)c4ccccc4)cc3)ncnc2cc1OCCCN1CCOCC1`: the “activity change, negative = inhibition” value is -99.2% (inactive).

Take `C[C@@H]1[C@@H](C(=O)C[C@H]2O[C@@H]3O[C@]4(C)CC[C@@H]5[C@H](C)CC[C@@H]([C@H]2C)[C@@]35OO4)O[C@@H]2O[C@]3(C)CC[C@H]4[C@H](C)CC[C@@H]1[C@@]24OO3`: the “activity change, negative = inhibition” value was -101% (inactive).

Take `C[C@@H]1Cc2c([nH]c3cc(Cl)c(F)cc23)[C@]2(N1)C(=O)Nc1ccc(Cl)cc12`: the “activity change, negative = inhibition” value was 155% (inactive).

`CC(C)N=C(N)N=C(N)Nc1ccc(Cl)cc1`: the Potency was 29.8 nM (active).

Turning to `CN1CCN(CCCN2c3ccccc3Sc3ccc(S(=O)(=O)N(C)C)cc32)CC1`, the Potency was 716 nM (active).

Turning to `Cc1oncc1C(=O)Nc1ccc(C(F)(F)F)cc1`, the “activity change, negative = inhibition” value was 137% (inactive).

For the compound `C[C@@H]1CCC2[C@@H](C)[C@@H](O)O[C@@H]3O[C@@]4(C)CC[C@@H]1[C@@]23OO4` (stereo not given in full), the “activity change, negative = inhibition” value was -100% (inactive).

As to `CCCC(=O)O[C@]1(C(=O)CCl)[C@H](C)C[C@@H]2[C@H]3CCC4=CC(=O)C=C[C@]4(C)[C@@]3(F)C(=O)C[C@@]21C`, the “activity change, negative = inhibition” value was 133% (inactive).

In the case of `CSc1cccc(NC(=O)CC[C@H]2O[C@@H]3O[C@]4(C)CC[C@H]5[C@H](C)CC[C@@H]([C@@H]2C)[C@@]35OO4)c1`, the Potency is 18.8 nM (active).

For `C[C@H]1Cc2c([nH]c3cc(Cl)c(F)cc23)[C@@]2(N1)C(=O)Nc1ccc(Cl)cc12`, the “activity change, negative = inhibition” value is -102% (inactive).

Turning to `Cc1cccc(C)c1OCC(N)C(C)C` (stereo not given), the Potency was 18800 nM (active).

Turning to `C[C@H]1[C@@H](OC(=O)CCC(=O)O)O[C@@H]2OC3(C)CC[C@H]4[C@H](C)CC[C@@H]1[C@@]24OO3`, the Potency was 3 nM (active).

Consider `COc1cc2c(cc1C(F)(F)F)N(C(=O)Nc1cc(F)cc(-c3cccnc3)c1)CC2`, for which the Potency was 3350 nM (active).

For the compound `CC(C)(C)c1cc(O)c(CN)c(C(C)(C)C)c1`, the Potency is 150 nM (active).

`C[N+]1(C)CCC(=C(c2ccccc2)c2ccccc2)CC1`: the “activity change, negative = inhibition” value was -94.4% [at 14.2 µM] (inactive).

On to `NC(=NCc1ccccc1)NC(=O)c1nc(Cl)c(N)nc1N`, for which the “activity change, negative = inhibition” value was -98.8% (inactive).

Take `C[C@H]1[C@@H](CCC(=O)Nc2ccc(F)cc2)O[C@@H]2O[C@]3(C)CC[C@@H]4[C@H](C)CC[C@@H]1[C@@]24OO3`: the Potency is 6.7 nM (active).

For `C/C(=C\c1csc(C)n1)[C@@H]1C[C@@H]2O[C@]2(C)CCC[C@H](C)[C@H](O)[C@@H](C)C(=O)C(C)(C)[C@@H](O)CC(=O)O1`, the “activity change, negative = inhibition” value is -97.6% (inactive).

On to `CCCC[C@@H]1C[C@@H](C(=O)NC([C@H](C)Cl)[C@H]2O[C@H](S)[C@H](O)[C@@H](O)[C@@H]2O)N(C)C1` (stereo not given in full), for which the Potency was 33.5 nM (active).

For the compound `CN([C@@H](Cc1ccc(OS(=O)(=O)c2cccc3cnccc23)cc1)C(=O)N1CCN(c2ccccc2)CC1)S(=O)(=O)c1cccc2cnccc12`, the “activity change, negative = inhibition” value is -101% (inactive).
